Experimental data published in PubChem BioAssay (NCATS).
Records with an inconclusive call do not appear. Calls of active or inactive are those of the source. Unless noted, the call rests on the fitted dose curve; in most records, active means well fitted curve in the direction sought with a large enough effect; inconclusive means small, poorly fitted or top-dose-only effect, or another doubt; inactive means no such curve, though single readings can be large; an effect the other way counts as inactive or inconclusive.

Legend:
[1] = target: Lysosomal acid glucosylceramidase (Homo sapiens) (UniProt P04062); assay: Glucocerebrosidase-p2 (AID 348; in the data active means potency below about 10 µM; further: potency means the concentration at half of the fitted maximal effect); settings: purified GBA, blue fluorogenic substrate, 40 min
Procedure, shortened: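 Normal human glucocerebrosidase (0.2 nM) with blue fluorogenic substrate (80 uM final) in citrate/phosphate pH 5.9 with 10mM sodium taurocholate, 0.01% tween-20; 40 min RT, NaOH/glycine stop; fluorescence Ex 365/Em 440; AC50 from a titration from 0.6 nM upwards.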

[2] = AP1 Signaling Pathway (AID 357; active means well fitted curve in either direction with a large enough effect, not every such curve was filed as active;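 further: ME-180 reporter cells stimulated with EGF at its EC50 level; on the % scale 0 is the no-effect control and ±100 the full control effect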); settings: ME-180 AP-1-bla reporter, EGF-induced, beta-lactamase ratio, 5 h; at 7.69 µM (top of the series) unless noted
Procedure, shortened: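 AP-1-bla ME-180 cells, Opti-MEM + 0.5% dialyzed FBS, plated overnight 37 °C. Cpd titration + EC50 EGF, 5 h 37 °C. CCF4 2.5 h RT; ex 405, em 460/530 ratio → %activity, AC50.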

[3] = NFAT Signaling Pathway (AID 444; active means well fitted curve in either direction with a large enough effect, not every such curve was filed as active;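 further: carbachol stimulus at about its EC50 of 1 µM final; on the % scale 0 is the no-effect control and ±100 the full control effect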); settings: Jurkat NFAT-bla M1, carbachol, beta-lactamase ratio, 5 h; at 7.69 µM (top of the series) unless noted
Procedure, shortened: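 Jurkat cells carrying an NFAT-driven β-lactamase reporter and co-transfected muscarinic M1 receptor were treated with compound plus carbachol (1 uM final, an EC50 level) for 5 h at 37 °C. CCF4 loading followed for 1 h at RT; 460/530 nm ratio gave %activity.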

[4] = target: Glucocorticoid receptor (Homo sapiens) (UniProt P04150); assay: GR-GFP Redistribution (AID 450;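 active means compounds whose dose series gives a full or clear partial fitted curve of increased nuclear translocation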; further: potency means the concentration at half of the fitted maximal effect); settings: U2OS GR-GFP nuclear translocation, laser cytometry, 2 h
[5] = target: Glucocorticoid receptor (Homo sapiens) (UniProt P04150); assay: GR-EFC Redistribution (AID 451; calls by dose curve; further: potency means the concentration at half of the fitted maximal effect); settings: CHO-K1 GR-EFC translocation, beta-gal luminescence, 2 h
Procedure, shortened: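 CHO-K1 cells stably expressing nuclear-localized β-gal enzyme acceptor and GR fused C-terminally to the enzyme donor fragment; ligand-driven nuclear translocation restores β-gal by complementation. Compounds titrated up to 46 uM final, 2 h at 37 °C; luminescence read.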

[6] = target: Mitogen-activated protein kinase 10 (Mus musculus) (UniProt Q61831); assay: JNK3 AlphaScreen Assay (AID 530; active means well fitted curve in either direction with a large enough effect, not every such curve was filed as active;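 further: kinase came from lysate of stimulated human HepG2 cells; signal reports phosphorylation of biotinylated GST-cJun 1-79 at Ser73 with 10 µM ATP; on the % scale 0 is the no-effect control and ±100 the full control effect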); settings: JNK3 lysate, c-Jun phosphorylation; series mostly up to 57.1 µM
Procedure, shortened: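 Phosphorylation of biotinylated GST-cJun(1-79) at Ser73 is measured by AlphaScreen proximity luminescence. Enzyme is JNK3 in HepG2 lysates activated with interleukin-1beta and tumor necrosis factor alpha; ATP is 10 uM final.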

[7] = target: 3',5'-cyclic-AMP phosphodiesterase 4B (Homo sapiens) (UniProt Q07343); assay: qHTS Assay for Inhibitors of PDE-IV (AID 607; active means well fitted activation curve with a large enough effect in the main read-out, with a control signal flat, not every such curve was filed as active; further: % of control where 0% means no effect); settings: HEK293 ACTOne CNG channel cells, membrane potential fluorescence; series mostly up to 22.9 µM
Procedure, shortened: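 ACTOne HEK293 cells carry a modified cAMP-gated CNG channel and express endogenous PDE4; plated 1000 cells/well, compounds up to 22.9 uM final. Membrane-potential dye fluorescence (ex 535/em 590) was read; parental cells received 10 uM forskolin + 100 uM RO 20-1724.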

[8] = target: Dual specificity protein kinase CLK4 (Homo sapiens) (UniProt Q9HAZ1); assay: qHTS Assay for Inhibitors of CDC-like Kinase 4 (Kinase-Glo Assay) (AID 1770); settings: recombinant Clk4, Kinase-Glo ATP depletion luminescence; series mostly up to 66.7 µM; further: on the % scale 0 is the no-effect control and ±100 the full control effect; nearly all actives have a fitted effect of over 65% in size
Procedure, shortened: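 25 nM Clk4 with 100 uM RS repeat peptide and 1 uM ATP (final) in Tris pH7.5, 10 mM MgCl2, 4.5 h at room temperature. Remaining ATP measured by Kinase-Glo luciferase luminescence.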

[9] = target: Dual specificity protein kinase CLK4 (Homo sapiens) (UniProt Q9HAZ1); assay: qHTS Assay for Inhibitors of CDC-like Kinase 4 (ADP-Glo Assay) (AID 1771); settings: recombinant CLK4, ADP-Glo luminescence; series mostly up to 80 µM; further: on the % scale 0 is the no-effect control and ±100 the full control effect; nearly all actives have a fitted effect of over 70% in size
Procedure, shortened: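 ADP production was read by ADP-Glo luminescence after residual ATP depletion, following 1 h room-temperature reaction of 25 nM Clk4, 1 uM ATP and 100 uM RS peptide with MgCl2, EGTA, DTT and Triton X-100.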

[10] = target: Dual specificity protein kinase CLK4 (Homo sapiens) (UniProt Q9HAZ1); assay: qHTS Assay for Inhibitors of CDC-like Kinase 4 (ADP-FP Assay) (AID 1795); settings: Transcreener ADP fluorescence polarization; series mostly up to 50 µM;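 further: recombinant human CLK4 phosphorylating RS repeat peptide at 1 µM ATP; on the % scale 0 is the no-effect control and ±100 the full control effect; nearly all actives have a fitted effect of over 60% in size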
Procedure, shortened: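 Recombinant Clk4 (6.25 nM) phosphorylated 100 uM RS repeat peptide with 1 uM ATP in 25 mM Tris pH 7.5, 10 mM MgCl2, 0.5 mM EGTA, 2.5 mM DTT, 0.01% Triton X-100 for 1 h. ADP was detected by Transcreener ADP2 competitive fluorescence polarization after 30 min at room temperature.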

[11] = target: Ubiquitin carboxyl-terminal hydrolase 1 (Homo sapiens) (UniProt O94782); assay: Inhibitors of USP1/UAF1: Pilot qHTS (AID 504865); settings: purified USP1/UAF1, Ub-rhodamine cleavage fluorescence; series mostly up to 54.9 µM;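 further: rhodamine fluorescence freed from ubiquitin-rhodamine substrate followed over time; top concentration of the series differs between compounds; on the % scale 0 is the no-effect control and ±100 the full control effect; nearly all actives have a fitted effect of over 35% in size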
Procedure, shortened: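 USP1/UAF1 complex at 1 nM preincubated 15 min at room temperature with compound, then Ub-Rho substrate added at 150 nM final. Fluorescence (480/540 nm) read kinetically in 50 mM HEPES pH 7.8, 0.5 mM EDTA, 1 mM TCEP, 0.1 mg/ml BSA, 0.01% Tween-20.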

[12] = Primary qHTS for small molecule stabilizers of the endoplasmic reticulum resident proteome: Secreted ER Calcium Modulated Protein (SERCaMP) assay (AID 1508630); settings: SH-SY5Y GLuc-SERCaMP (Gaussia luciferase released on ER calcium loss) secretion, thapsigargin, luminescence; series mostly up to 38.4 µM; further: on the % scale 0 is the no-effect control and ±100 the full control effect
Procedure, shortened: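 The SH-SY5Y reporter protocol was run at 3 concentrations up to 38.3 uM (primary) or 11 concentrations (follow-up): 16 h compound, 100 nM thapsigargin for 4 h, then extracellular luciferase luminescence.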

[13] = Stat Signaling Pathway (AID 446; active means well fitted curve in either direction with a large enough effect, not every such curve was filed as active); settings: ME-180 SIE beta-lactamase reporter, IL-6 stimulated, 5 h; at 7.69 µM (top of the series) unless noted
Procedure, shortened: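 Compound effects on IL-6-induced STAT reporter activity were measured in ME-180 cells. After overnight culture, cells were co-treated with 40 pM IL-6 for 5 hrs before beta-lactamase substrate loading at room temperature.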

[14] = target: Cytochrome P450 3A4 (Homo sapiens) (UniProt P08684); assay: qHTS Assay for Activators of Cytochrome P450 3A4 (AID 885); settings: recombinant CYP3A4, Luciferin-PPXE luminescence, 60 min; series mostly up to 57.1 µM; further: nearly all actives have a fitted effect of over 65% in size
Procedure, shortened: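 CYP3A4 activity: Luciferin-PPXE O-dealkylation, 25uM substrate, 200mM KPO4, RT throughout. Read-out is luciferase luminescence; higher values reflect activation.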

[15] = qHTS Assay for Identification of Small Molecule Agonists for Hypoxia Response Element Signaling Pathway (AID 914; active means well fitted activation curve with a large enough effect in the signal ratio, with a control signal flat, not every such curve was filed as active; the % refers to the signal ratio; further: % of control where 0% means no effect); settings: ME-180 (cervical carcinoma) HRE-bla reporter, beta-lactamase ratio, CoCl2, 17 h; activation: active compounds read high
Procedure, shortened: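 In Opti-MEM containing 0.5% dialyzed FBS and 10 mM HEPES, ME-180 HRE-bla cells received a compound titration and EC50 CoCl2. They were incubated 17 hours, then CCF4-loaded 2.5 hours at room temperature before ratio reading.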

Ubiquitin carboxyl-terminal hydrolase 1 (Homo sapiens), sequence (O94782 whole entry, looked up): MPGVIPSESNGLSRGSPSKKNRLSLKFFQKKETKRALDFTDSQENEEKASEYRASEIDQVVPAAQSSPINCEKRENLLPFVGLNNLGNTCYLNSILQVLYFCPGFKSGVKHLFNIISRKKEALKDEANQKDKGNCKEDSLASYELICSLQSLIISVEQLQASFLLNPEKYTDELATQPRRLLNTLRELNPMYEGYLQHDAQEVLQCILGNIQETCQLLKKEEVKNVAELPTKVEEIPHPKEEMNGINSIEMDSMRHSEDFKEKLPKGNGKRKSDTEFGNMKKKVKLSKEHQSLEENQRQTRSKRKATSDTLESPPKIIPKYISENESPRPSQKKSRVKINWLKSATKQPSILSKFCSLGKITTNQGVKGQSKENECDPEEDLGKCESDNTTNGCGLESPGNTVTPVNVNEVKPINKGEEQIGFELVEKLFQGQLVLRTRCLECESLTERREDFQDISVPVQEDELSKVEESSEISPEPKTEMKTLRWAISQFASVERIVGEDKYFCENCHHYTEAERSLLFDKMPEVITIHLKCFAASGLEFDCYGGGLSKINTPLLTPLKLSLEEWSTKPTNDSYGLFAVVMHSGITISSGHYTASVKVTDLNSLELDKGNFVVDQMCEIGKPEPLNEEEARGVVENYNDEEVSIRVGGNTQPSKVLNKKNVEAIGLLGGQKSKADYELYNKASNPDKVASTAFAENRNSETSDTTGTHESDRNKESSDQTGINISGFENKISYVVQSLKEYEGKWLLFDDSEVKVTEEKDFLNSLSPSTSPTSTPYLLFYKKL
Glucocorticoid receptor (Homo sapiens), sequence (P04150 whole entry, looked up, the tested form may be a part): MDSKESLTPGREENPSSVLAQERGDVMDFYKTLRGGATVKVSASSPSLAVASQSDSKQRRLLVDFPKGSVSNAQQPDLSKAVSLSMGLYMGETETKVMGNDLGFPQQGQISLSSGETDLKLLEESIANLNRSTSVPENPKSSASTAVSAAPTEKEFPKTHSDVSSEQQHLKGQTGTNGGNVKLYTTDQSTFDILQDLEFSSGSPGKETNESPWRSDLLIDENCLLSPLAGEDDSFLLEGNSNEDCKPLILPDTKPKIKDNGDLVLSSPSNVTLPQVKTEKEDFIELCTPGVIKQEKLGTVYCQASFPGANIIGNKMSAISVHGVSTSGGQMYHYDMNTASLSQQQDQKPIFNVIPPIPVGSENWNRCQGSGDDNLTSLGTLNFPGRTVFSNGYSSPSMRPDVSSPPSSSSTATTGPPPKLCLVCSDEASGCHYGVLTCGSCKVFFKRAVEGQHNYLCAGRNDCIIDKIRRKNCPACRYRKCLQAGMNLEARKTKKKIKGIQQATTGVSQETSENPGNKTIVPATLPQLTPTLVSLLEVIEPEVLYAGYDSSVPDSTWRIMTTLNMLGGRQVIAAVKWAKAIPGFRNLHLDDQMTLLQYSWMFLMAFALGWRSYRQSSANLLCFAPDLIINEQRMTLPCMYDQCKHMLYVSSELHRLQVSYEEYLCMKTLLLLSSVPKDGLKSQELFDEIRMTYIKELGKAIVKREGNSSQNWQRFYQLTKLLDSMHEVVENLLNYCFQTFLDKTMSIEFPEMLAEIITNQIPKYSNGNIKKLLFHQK
3',5'-cyclic-AMP phosphodiesterase 4B (Homo sapiens), sequence (Q07343 whole entry, looked up): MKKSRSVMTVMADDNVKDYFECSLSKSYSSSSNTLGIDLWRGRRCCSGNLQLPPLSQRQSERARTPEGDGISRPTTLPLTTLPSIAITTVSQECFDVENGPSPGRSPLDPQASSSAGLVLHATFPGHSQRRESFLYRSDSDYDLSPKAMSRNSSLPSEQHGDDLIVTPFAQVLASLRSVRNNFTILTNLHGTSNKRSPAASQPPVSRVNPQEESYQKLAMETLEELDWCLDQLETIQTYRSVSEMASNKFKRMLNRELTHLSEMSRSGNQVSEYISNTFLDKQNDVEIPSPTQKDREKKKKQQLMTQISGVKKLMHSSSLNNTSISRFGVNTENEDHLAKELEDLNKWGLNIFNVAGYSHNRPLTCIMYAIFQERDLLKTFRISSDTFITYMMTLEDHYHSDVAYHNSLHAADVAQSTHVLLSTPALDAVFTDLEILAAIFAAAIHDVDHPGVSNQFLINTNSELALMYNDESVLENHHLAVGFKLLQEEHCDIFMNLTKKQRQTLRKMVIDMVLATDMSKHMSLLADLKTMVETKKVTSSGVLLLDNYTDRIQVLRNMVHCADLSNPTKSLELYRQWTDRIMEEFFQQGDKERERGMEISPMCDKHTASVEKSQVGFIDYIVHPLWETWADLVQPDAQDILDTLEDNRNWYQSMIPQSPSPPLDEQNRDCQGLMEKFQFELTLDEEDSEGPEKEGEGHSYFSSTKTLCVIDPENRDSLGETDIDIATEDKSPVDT
Dual specificity protein kinase CLK4 (Homo sapiens), sequence (Q9HAZ1 whole entry, looked up): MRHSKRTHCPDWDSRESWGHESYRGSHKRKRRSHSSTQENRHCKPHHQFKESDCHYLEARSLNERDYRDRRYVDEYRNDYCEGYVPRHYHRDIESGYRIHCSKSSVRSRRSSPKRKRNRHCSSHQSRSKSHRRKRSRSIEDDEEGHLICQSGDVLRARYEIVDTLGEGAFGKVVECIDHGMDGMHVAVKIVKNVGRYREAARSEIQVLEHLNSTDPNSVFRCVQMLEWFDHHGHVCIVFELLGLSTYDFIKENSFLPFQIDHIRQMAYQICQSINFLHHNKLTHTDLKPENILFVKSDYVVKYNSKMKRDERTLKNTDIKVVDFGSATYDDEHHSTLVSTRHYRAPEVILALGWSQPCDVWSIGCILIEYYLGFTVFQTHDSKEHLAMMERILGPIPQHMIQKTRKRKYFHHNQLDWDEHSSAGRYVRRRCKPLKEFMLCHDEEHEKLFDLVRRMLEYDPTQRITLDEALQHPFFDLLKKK
Lysosomal acid glucosylceramidase (Homo sapiens), sequence (P04062 whole entry, looked up): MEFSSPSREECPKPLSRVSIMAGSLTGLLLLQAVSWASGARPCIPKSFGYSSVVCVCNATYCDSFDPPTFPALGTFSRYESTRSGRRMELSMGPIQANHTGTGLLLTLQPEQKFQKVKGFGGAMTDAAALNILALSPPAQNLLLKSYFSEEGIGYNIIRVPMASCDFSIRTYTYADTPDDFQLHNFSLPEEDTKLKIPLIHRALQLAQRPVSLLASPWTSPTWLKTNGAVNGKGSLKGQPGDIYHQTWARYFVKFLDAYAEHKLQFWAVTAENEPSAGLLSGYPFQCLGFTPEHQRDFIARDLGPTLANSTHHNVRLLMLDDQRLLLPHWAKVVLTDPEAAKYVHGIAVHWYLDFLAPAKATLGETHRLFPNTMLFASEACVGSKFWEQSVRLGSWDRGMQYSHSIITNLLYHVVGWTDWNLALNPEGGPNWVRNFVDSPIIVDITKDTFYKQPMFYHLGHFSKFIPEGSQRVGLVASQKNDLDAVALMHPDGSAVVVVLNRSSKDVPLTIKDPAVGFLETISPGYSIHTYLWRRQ
Cytochrome P450 3A4 (Homo sapiens), sequence (P08684 whole entry, looked up): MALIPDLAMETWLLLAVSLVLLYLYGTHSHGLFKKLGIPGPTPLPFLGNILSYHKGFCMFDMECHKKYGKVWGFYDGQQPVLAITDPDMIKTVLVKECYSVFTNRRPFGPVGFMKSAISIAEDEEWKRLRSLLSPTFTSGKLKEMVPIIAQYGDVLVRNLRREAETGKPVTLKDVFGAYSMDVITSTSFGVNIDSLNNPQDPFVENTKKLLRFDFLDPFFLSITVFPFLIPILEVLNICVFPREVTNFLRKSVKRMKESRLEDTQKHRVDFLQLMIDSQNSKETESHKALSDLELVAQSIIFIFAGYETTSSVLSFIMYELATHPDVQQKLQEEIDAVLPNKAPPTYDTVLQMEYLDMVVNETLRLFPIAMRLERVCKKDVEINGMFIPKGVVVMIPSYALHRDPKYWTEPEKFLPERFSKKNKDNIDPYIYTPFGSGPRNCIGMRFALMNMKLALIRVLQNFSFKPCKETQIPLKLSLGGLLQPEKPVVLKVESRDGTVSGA

COc1ccc(-c2nc3cnc(N4CCOCC4)nc3n(Cc3cccc(OC)c3)c2=O)cc1
inactive: Potency [1] > 11.4 µM | activity change, negative = inhibition [2] 18.4% | activity change, negative = inhibition [3] 18.6% | Potency [4] > 9.22 µM | Potency [5] > 46 µM | Potency [6] | Potency [7] | Potency [8] | Potency [9] | Potency [10] | Potency [11] | outcome [12]

O=c1c(-c2cccs2)nc2cnc(Oc3ccccc3)nc2n1Cc1cccs1
inactive: Potency [1] > 11.4 µM | activity change, negative = inhibition [2] -14% | activity change, negative = inhibition [3] 1.21% | activity, negative = inhibition [13] 1.3% | Potency [4] > 9.22 µM | Potency [6] | Potency [7] | Potency [14] | activation [15] 9.14% | Potency [8] | Potency [9] | Potency [10] | outcome [12]

Cn1c(=O)c(CCc2ccccc2)nc2cnc(N3CCOCC3)nc21
inactive: Potency [1] > 11.4 µM | activity change, negative = inhibition [2] -10.6% | activity change, negative = inhibition [3] 10.9% | activity, negative = inhibition [13] 1.67% | Potency [4] > 9.22 µM | Potency [5] > 46 µM | Potency [6] | Potency [7] | Potency [8] | Potency [9] | Potency [10] | Potency [11] | outcome [12]

COCCn1c(=O)c(CCc2ccccc2)nc2cnc(Nc3ccccc3)nc21
inactive: Potency [1] > 11.4 µM | activity change, negative = inhibition [2] 16.9% | activity change, negative = inhibition [3] 10.5% | Potency [4] > 9.22 µM | Potency [5] > 46 µM | Potency [6] | Potency [8] | Potency [9] | Potency [10] | Potency [11] | outcome [12]

COc1cccc(Cn2c(=O)c(-c3cn(C)c4ccccc34)nc3cncnc32)c1
inactive: Potency [1] > 11.4 µM | activity change, negative = inhibition [2] 2.97% | activity change, negative = inhibition [3] -0.984% | activity, negative = inhibition [13] -0.403% | Potency [4] > 9.22 µM | Potency [5] > 46 µM | Potency [6] | Potency [14] | Potency [8] | Potency [9] | Potency [10] | Potency [11] | outcome [12]

Cc1noc(C)c1-c1cncnc1-n1ccnc1
inactive: Potency [1] > 11.4 µM | activity change, negative = inhibition [2] 0.604% | activity change, negative = inhibition [3] -5.32% | activity, negative = inhibition [13] 12.7% | Potency [4] > 46 µM | Potency [5] > 46 µM | Potency [6] | Potency [7] | Potency [8] | Potency [9] | Potency [10] | Potency [11] | outcome [12]

Cn1cc(-c2nc3cnc(OCc4ccccc4)nc3n(CCC#N)c2=O)c2ccccc21
inactive: Potency [1] > 11.4 µM | activity change, negative = inhibition [2] 3.51% | activity change, negative = inhibition [3] 9.29% | activity, negative = inhibition [13] 27.1% | Potency [4] > 46 µM | Potency [5] > 46 µM | Potency [6] | Potency [7] | Potency [8] | Potency [9] | Potency [10] | Potency [11] | outcome [12]
